Seven compounds from PubChem BioAssay (Tox21) can be followed below.

Test [1] can be described thus: Nuclear factor erythroid 2-related factor 2/antioxidant responsive element (Nrf2/ARE) small molecule agonists: qHTS cell viability counter screen in human keratinocytes (AID 1919968; active = well fitted curve in the direction sought with a large enough effect in the repeat runs; an effect the other way counts as inactive or inconclusive; note: nearly all actives have a fitted effect of over 55% in size; note: potency is the fitted concentration of half-maximal effect). The gist of the method: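 Seed 1,500 KeratinoSens cells per well, then incubate 5 h at 37 C/5% CO2. Add compounds in DMSO and incubate 23 h. Add CellTiter-Fluor, wait 1 h and read fluorescence.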
For orientation: qHTS replaces the single test concentration by a dilution series.

The nature of test [2]: Nuclear factor erythroid 2-related factor 2/antioxidant responsive element (Nrf2/ARE) small molecule agonists: luciferase reporter gene qHTS assay in human keratinocytes (AID 1919969). Note: nearly all actives have a fitted effect of over 35% in size. Note: potency is the fitted concentration of half-maximal effect. For orientation: Reporter assays use an easily measured gene product as a stand-in for the process of interest.
Test [3] has as its target Gonadotropin-releasing hormone receptor (Homo sapiens) (UniProt P30968). Put plainly: Human gonadotropin-releasing hormone receptor (GnRHR) small molecule agonists, calcium flux assay in GnRHR-HEK293 cells (AID 1920063). Note: nearly all actives have a fitted effect of over 35% in size. Note: potency is the fitted concentration of half-maximal effect. Put shortly:
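Cells: HEK293 stably expressing human GnRHR. Steps: overnight (18 h) culture, 1 h calcium dye loading at 37 C, compound addition, kinetic fluorescence read at 480/540 nm. Each compound tested at 15 concentrations in triplicate.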
For orientation: Calcium assays in cells follow changes in intracellular calcium, usually with a dye or a luminescent sensor.

In test [4] the target is KiSS-1 receptor (Homo sapiens) (UniProt Q969F8). The experiment in a line: Human kisspeptin (KISS1R) small molecule agonists, calcium flux assay in KISS1R-HEK293 cells (AID 1920064; active = well fitted curve in the direction sought with a large enough effect in the repeat runs; an effect the other way counts as inactive or inconclusive). The gist of the method:
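Cells plated and incubated 18 h; dye added, 1 h at 37 C; compounds in DMSO pinned in; signal read at 480/540 nm every second for 3 min. Each compound tested at 15 concentrations in triplicate.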

The nature of test [5]: p53 small molecule agonists, cell-based qHTS assay with human liver microsomes (AID 1963577).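 Note: p53 response element beta-lactamase reporter cells with liver microsomes plus NADPH.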 The gist of the method: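 With metabolic activation: human liver microsomes (0.5 mg/mL final) plus NADPH (0.5 mg/mL final) added alongside compounds to p53RE-bla cells; 16 h 37 C exposure; beta-lactamase read by LiveBLAzer fluorescence.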
A short description of test [6]: p53 small molecule agonists, cell-based qHTS assay with rat liver microsomes (AID 1963578). The gist of the method:
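Metabolic activation by rat liver microsomes and NADPH, each 0.5 mg/mL final, added right after compounds to p53RE-bla reporter cells (4,000/well, plated 5 h earlier). 16 h at 37 C, then LiveBLAzer substrate for 2 h at room temperature in the dark; fluorescence read-out.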

Test [7] can be described thus: p53 small molecule agonists, cell-based qHTS assay with human liver microsomes: qHTS cell viability counter screen (AID 1963579). Note: nearly all actives have a fitted effect of over 45% in size. Note: potency is the fitted concentration of half-maximal effect. The gist of the method: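 Metabolic activation used human liver microsomes and NADPH, both 0.5 mg/mL final, over 16 hours at 37 C on p53RE-bla cells (4,000/well). Cytotoxicity measured by CellTiter-Glo luminescence, 30 min at room temperature.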

Test [8] in a line: p53 small molecule agonists, cell-based qHTS assay with rat liver microsomes: qHTS cell viability counter screen (AID 1963580). Note: nearly all actives have a fitted effect of over 45% in size. Note: potency is the fitted concentration of half-maximal effect. The gist of the method:
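Intracellular ATP, by CellTiter-Glo luminescence, defines viability. HCT-116 p53RE-bla cells, 4,000 per well, were compound-treated in the presence of rat liver microsomes and NADPH for 16 h at 37 C.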

The target of test [9] is 5-hydroxytryptamine receptor 2A (Homo sapiens) (UniProt P28223). The experiment in a line: 5-hydroxytryptamine receptor 2A (HTR2A) small molecule antagonists, cell-based qHTS assay (AID 1963586). Note: nearly all actives have a fitted effect of over 45% in size. Note: potency is the fitted concentration of half-maximal effect. The gist of the method: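 Antagonist-mode intracellular calcium assay: DOI (4 nM) added after 5 min compound pre-incubation at room temperature to dye-loaded HTR2A-CHO cells. Fluorescence followed for 3 min, sampled every second.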

The target is the same in test [10]. The experiment in a line: 5-hydroxytryptamine receptor 2A (HTR2A) small molecule agonists, cell-based qHTS assay (AID 1963587). Note: nearly all actives have a fitted effect of over 30% in size. Note: potency is the fitted concentration of half-maximal effect. The gist of the method: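 Kinetic calcium-flux fluorescence (2 min, 1 sec intervals) after compound addition in agonist mode. HTR2A-CHO cells were cultured 18 h, then dye-loaded 1 h at 37 C.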
The target of test [11] is Muscarinic acetylcholine receptor M1 (Homo sapiens) (UniProt P11229). The experiment in a line: Cholinergic receptor muscarinic 1 (CHRM1) small molecule antagonists, cell-based qHTS assay (AID 1963588). Note: nearly all actives have a fitted effect of over 40% in size. The gist of the method:
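CHRM1-CHO calcium-flux assay, antagonist mode. Cells were seeded 18 h, dye-loaded 1 h at 37 C and given compound for 5 min at RT, then acetylcholine was added at 50nM. FDSS fluorescence was read 3 min; 15 concentrations, three runs.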

Test [12] has the same target. The experiment in a line: Cholinergic receptor muscarinic 1 (CHRM1) small molecule agonists, cell-based qHTS assay (AID 1963589). Note: nearly all actives have a fitted effect of over 35% in size. Put shortly:
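Agonist-mode qHTS in CHO cells stably carrying human muscarinic M1. Intracellular calcium is tracked by fluorescence every second after compound transfer; each compound runs at 15 concentrations in three independent runs.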

Test [13] can be described thus: cAMP Responsive Elements (CRE) small molecule agonists, cell-based qHTS assay (AID 1963590). Put shortly: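 Agonist mode qHTS in CRE-bla HEK 293T cells: compounds dosed from DMSO for 3 h at 37 C/5% CO2, followed by LiveBLAzer B/G FRET substrate for 2 h at room temperature.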
Test [14] deals with D(2) dopamine receptor (Homo sapiens) (UniProt P14416). The experiment in a line: Dopamine D2 receptor (DRD2) small molecule agonists, cell-based qHTS assay (AID 1963594). Note: nearly all actives have a fitted effect of over 35% in size. The gist of the method: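 cAMP accumulation in DRD2-HEK293 cells measured by HTRF after 1 h detection; compounds added 10 min before NKH477 (200nM […]) forskolin-analogue stimulation, 30 min at room temperature, with Ro20-1724 present at 0.1 mM final.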

Test [15] has the same target. Put plainly: Dopamine D2 receptor (DRD2) small molecule antagonists, cell-based qHTS assay (AID 1963595; active = well fitted inhibition curve with a large enough effect in the signal ratio in the repeat runs, with a control signal flat; the % refers to the signal ratio; note: potency is the fitted concentration of half-maximal effect). The gist of the method: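 DRD2-HEK293; 0.1 mM Ro20-1724; cpd 10 min RT; NKH477 200 nM + quinpirole 12 nM, 30 min RT; HTRF cAMP (cAMP-d2/anti-cAMP cryptate), 665/620 nm ratio after 1 h.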
A short description of test [16]: p53 small molecule agonists, cell-based qHTS assay (AID 1963582; active = well fitted activation curve with a large enough effect in the signal ratio in the repeat runs, not every such curve was filed as active; the % refers to the signal ratio). The gist of the method:
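Quantitative HTS in p53RE-bla cells: after a 5 h settling period, compounds delivered in DMSO were left on cells for 16 h at 37 C, and reporter induction was measured as fluorescence following 2 h substrate loading.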

Test [17] can be described thus: cAMP Responsive Elements (CRE) small molecule antagonists, cell-based qHTS assay (AID 1963591; active = well fitted inhibition curve with a large enough effect in the signal ratio in the repeat runs, not every such curve was filed as active; the % refers to the signal ratio). Put shortly:
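Antagonist mode: test compounds are co-incubated with the adenylyl cyclase activator NKH477 (0.25 uM final) on CRE-bla HEK293T cells for 3 h at 37 °C, followed by LiveBLAzer substrate loading.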

Test [18] deals with Beta-2 adrenergic receptor (Homo sapiens) (UniProt P07550). The experiment in a line: Adrenergic beta2 receptor (ADRB2) small molecule antagonists, cell-based qHTS assay (AID 1963592). Note: series mostly up to about 92 µM; nearly all actives have a fitted effect of over 50% in size. The gist of the method:
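Cells (CHO, stable ADRB2 overexpression) incubated 18-20hr at 37C; compounds added from DMSO; agonist mix (1nM isoproterenol, 100uM IBMX, 25uM Ro-20-1724) added; 0.5hr RT; d2-cAMP and anti-cAMP-cryptate added; 1hr RT; 665/615 nm read.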

Test [19] is described as follows: p53 small molecule agonists, cell-based qHTS assay: qHTS cell viability counter screen (AID 1963581). Note: nearly all actives have a fitted effect of over 45% in size. Put shortly: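 Cells: HCT-116 with p53 response element-driven beta-lactamase. Treatment: 16 h, 37 C, compounds in DMSO. Read: CellTiter-Glo luminescence after 30 min RT.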

Values without a mark were called inactive. Results filed as inconclusive are left out. Active and inactive are the calls of the source. Unless noted, calls come from the whole dose curve.
% is set by controls: 0 for no effect and ±100 for the full control effect.

Sequence of Beta-2 adrenergic receptor (Homo sapiens) (P07550 whole entry, looked up): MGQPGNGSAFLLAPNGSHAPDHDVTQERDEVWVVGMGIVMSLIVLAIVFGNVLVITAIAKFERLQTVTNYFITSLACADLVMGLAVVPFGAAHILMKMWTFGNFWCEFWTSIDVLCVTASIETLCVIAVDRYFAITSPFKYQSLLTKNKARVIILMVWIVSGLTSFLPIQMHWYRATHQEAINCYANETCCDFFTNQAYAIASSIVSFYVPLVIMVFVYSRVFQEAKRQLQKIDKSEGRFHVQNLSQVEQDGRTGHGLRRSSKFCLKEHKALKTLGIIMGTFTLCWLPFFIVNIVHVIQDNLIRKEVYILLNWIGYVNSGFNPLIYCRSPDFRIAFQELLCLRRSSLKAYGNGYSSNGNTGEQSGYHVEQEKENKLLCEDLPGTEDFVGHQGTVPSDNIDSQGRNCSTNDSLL
Sequence of 5-hydroxytryptamine receptor 2A (Homo sapiens) (P28223 whole entry, looked up): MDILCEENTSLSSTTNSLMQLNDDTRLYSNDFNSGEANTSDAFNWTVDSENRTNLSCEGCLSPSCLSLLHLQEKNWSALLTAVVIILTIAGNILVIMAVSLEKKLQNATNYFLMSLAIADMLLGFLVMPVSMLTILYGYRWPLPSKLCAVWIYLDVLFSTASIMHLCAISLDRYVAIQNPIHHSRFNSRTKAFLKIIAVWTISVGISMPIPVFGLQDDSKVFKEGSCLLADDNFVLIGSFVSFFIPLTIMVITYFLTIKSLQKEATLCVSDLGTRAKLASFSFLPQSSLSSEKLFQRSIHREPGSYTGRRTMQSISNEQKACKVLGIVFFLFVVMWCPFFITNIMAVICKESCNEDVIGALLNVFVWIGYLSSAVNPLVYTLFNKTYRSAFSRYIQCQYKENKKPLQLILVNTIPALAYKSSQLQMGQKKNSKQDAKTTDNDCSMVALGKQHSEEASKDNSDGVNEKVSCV
Sequence of Gonadotropin-releasing hormone receptor (Homo sapiens) (P30968 whole entry, looked up): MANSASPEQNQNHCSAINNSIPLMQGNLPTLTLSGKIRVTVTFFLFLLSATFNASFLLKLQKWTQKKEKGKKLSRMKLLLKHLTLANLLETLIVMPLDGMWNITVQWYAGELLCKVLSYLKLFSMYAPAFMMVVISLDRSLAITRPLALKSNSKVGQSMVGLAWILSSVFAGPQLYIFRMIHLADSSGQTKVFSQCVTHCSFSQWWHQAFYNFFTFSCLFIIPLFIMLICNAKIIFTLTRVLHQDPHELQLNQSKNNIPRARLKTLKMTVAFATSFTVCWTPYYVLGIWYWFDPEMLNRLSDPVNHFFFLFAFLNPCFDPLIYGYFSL
Sequence of KiSS-1 receptor (Homo sapiens) (Q969F8 whole entry, looked up): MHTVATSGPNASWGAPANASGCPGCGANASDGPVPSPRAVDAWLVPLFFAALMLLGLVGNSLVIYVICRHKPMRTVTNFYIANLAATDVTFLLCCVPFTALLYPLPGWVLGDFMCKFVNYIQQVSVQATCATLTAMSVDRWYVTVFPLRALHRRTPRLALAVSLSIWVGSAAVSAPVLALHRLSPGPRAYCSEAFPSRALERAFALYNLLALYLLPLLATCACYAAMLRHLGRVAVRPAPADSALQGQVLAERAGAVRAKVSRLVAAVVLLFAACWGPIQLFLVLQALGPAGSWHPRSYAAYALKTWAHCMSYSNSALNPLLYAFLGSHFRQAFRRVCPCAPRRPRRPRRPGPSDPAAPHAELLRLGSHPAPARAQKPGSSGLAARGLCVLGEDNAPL
Sequence of D(2) dopamine receptor (Homo sapiens) (P14416 whole entry, looked up): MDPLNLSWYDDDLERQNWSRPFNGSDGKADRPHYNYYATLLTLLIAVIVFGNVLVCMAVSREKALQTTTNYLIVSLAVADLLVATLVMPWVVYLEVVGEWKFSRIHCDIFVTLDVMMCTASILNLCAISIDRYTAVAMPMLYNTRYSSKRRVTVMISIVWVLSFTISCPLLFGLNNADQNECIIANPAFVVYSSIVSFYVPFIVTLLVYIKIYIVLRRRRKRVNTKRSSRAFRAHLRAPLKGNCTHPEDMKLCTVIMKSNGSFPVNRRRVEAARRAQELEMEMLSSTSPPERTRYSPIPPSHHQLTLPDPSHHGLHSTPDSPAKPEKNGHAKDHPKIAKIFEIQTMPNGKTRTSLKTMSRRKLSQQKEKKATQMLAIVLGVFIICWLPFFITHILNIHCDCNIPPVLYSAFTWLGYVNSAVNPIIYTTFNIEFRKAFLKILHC
Sequence of Muscarinic acetylcholine receptor M1 (Homo sapiens) (P11229 whole entry, looked up): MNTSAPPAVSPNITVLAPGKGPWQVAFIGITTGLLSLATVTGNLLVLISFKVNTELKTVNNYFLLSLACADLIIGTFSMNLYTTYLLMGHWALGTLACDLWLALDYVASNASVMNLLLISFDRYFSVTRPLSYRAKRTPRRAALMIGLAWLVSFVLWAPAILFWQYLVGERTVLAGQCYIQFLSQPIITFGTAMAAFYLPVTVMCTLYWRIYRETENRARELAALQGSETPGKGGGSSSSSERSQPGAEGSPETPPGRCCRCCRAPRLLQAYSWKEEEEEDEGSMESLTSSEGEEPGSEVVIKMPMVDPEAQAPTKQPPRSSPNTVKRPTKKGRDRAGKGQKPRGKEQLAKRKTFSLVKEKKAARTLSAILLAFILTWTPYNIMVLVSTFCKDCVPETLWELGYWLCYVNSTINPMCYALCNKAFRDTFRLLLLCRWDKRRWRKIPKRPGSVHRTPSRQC

For `NC(=O)c1ccccc1[N+](=O)[O-]`, the Potency result in test [1], in test [2], in test [3], in test [5], in [6] and in test [7] was “inactive” in each case. In addition, the Potency entry in test [8], in test [9], in test [10], in test [11], in test [12] and in test [13] was “inactive” in each case. In addition, the Potency entry in test [14] and in [15] was “inactive” in each case. In addition, in [4], the outcome was inactive.

Take `CCCCCCCCCOC(C)=O`: the Potency entry in test [1], in [2], in test [3], in test [5], in test [6] and in [7] was “inactive” throughout. The Potency entry in test [8], in test [16], in test [10], in [11], in test [12] and in test [13] was “inactive” throughout. Also, the Potency result in test [17], in test [18], in test [14] and in [15] was “inactive” throughout. The result in test [4] was inactive.

For `CCCCCCCCCCCCCCCCCl`, the activity change, negative = cytotoxicity is -5.35% [at 19 µM] in test [1], 0.42% [at 13.5 µM] in [7] and -1.41% [at 13.5 µM] in test [19]. The activity, positive = activation in [2] is -7.33% [at 19 µM]. In [3], the activity change was 0.762% [at 11.8 µM, hits give high values]. The activation in test [4] is 2.27% [at 15.8 µM]; in [5], 1.18% [at 13.5 µM]; in test [6], 0.0918% [at 13.6 µM]; in [16], 0.101% [at 13.5 µM]; in test [10], -4.65% [at 15.9 µM]; in test [12], -0.468% [at 15.8 µM]. Also, the values for the activation in test [13] and in [14] were -1.81% [at 19 µM] and -1.48% [at 19 µM], respectively. In addition, the results for the activity, negative = inhibition in [9] and in [11] were 12.6% [at 12.7 µM] and -6.96% [at 12.6 µM], respectively. For the same compound, the activity change, negative = inhibition in test [18] is -9.7% [at 19 µM]; in [15] it was 2.16% [at 18.9 µM].

Consider `CCCCC(CC)CN1C(=O)C2C3C=CC(C3)C2C1=O` (stereo unspecified), for which the Potency result in test [1], in test [3], in test [5], in [6], in test [7] and in test [8] was “inactive” each time. The Potency result in test [19], in test [9], in test [10], in test [12], in [18] and in test [14] was “inactive” throughout. The Potency result in test [15] is “inactive”. For the same compound, the Potency in [2] is 54.5 µM (active). Besides, the result in test [4] was inactive.

Consider `O=C(CS)Nc1ccccc1`, for which the Potency result in test [1], in test [3], in test [5], in [6], in [7] and in test [8] was “inactive” each time. For the same compound, the Potency result in test [19], in test [16], in test [10], in test [11], in test [12] and in test [13] was “inactive” in each case. The Potency result in [17], in test [18] and in [14] was “inactive” throughout. In addition, the Potency in [2] was 29.8 µM (active). Moreover, the result in test [4] was inactive.

Consider `Cc1oc(-c2ccccc2)nc1CCC(=O)c1ccc(CC2SC(=O)NC2=O)cc1` (stereo unspecified), for which the Potency entry in [1], in test [2], in [3], in test [5], in [6] and in [7] was “inactive” each time. Moreover, the Potency entry in test [8], in test [19], in [9], in [10], in test [11] and in test [12] was “inactive” each time. The Potency result in [18], in [14] and in [15] was “inactive” each time. The outcome in test [4] was inactive.

`Cc1cc(O)c(C(C)(C)C)cc1C(C)(C)C`: the Potency in test [1] was 27.3 µM (active); in test [3], 38.9 µM (active); in [7], 18.2 µM (active); in test [8], 40.8 µM (active); in test [9] it was 18.8 µM (active); in test [10], 34.7 µM (active). Further, in [15], the Potency was 43.3 µM (active). Besides, the Potency entry in test [2], in test [5], in [6], in [11], in test [12] and in test [14] was “inactive” each time. Further, the result in [4] was inactive.
